Hits are enriched below; roughly 5% of the tested compounds scored in any of these assays.
Vaccinia Venus = inhibitors of vaccinia virus (Venus reporter) | Vaccinia virus Venus reporter expression, fluorescence | Potency, µM (titrated, usually from 36.5 µM), inactives show at the top dose activity change, negative = inhibition, most hits filed as inhibitors | hit rate 0.46% among 330,000 | AID 720580; calls by dose curve; tested in A549 cells; further: potency means the concentration at half of the fitted maximal effect; nearly all actives have a fitted effect of over 30% in size
HCMV inh = blocks human cytomegalovirus replication. HFF cells, HCMV-luciferase reporter, 72 h; hits give low values. hit rate 4.5% among 410,000. activity change, negative = inhibition, % at 57.5 µM; in the data active means activity change below about -60%; inconclusive means no clear call, values can overlap the other calls; inactive means above about -39%
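Two-dose cell screen: HFF monolayers treated with compounds and infected with luciferase-expressing HCMV at 1 PFU/cell, 72 h at 37C, then lysed for luciferase measurement.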
VACV mCherry inh = vaccinia inhibition (mCherry reporter); hit rate 0.63% among 310,000; Potency, µM (top dose mostly 36.5 µM), for inactives: at the top dose activity change, negative = inhibition, most hits filed as inhibitors; Vaccinia virus mCherry reporter infection, fluorescence; calls by dose curve; tested in A549 cells; further: potency means the concentration at half of the fitted maximal effect; nearly all actives have a fitted effect of over 35% in size
LmPK inhibitor = LmPK (Leishmania mexicana) enzyme inhibition; Potency, µM (series often up to 57.5 µM), for the others: top-dose activity change, negative = inhibition, hits mostly inhibitors; hit rate 0.37% among 290,000; Q27686; AID 1721; purified LmPK, Kinase-Glo ATP luminescence, 1 h; further: potency means the concentration at half of the fitted maximal effect
Target sequence (Q27686 whole entry, looked up): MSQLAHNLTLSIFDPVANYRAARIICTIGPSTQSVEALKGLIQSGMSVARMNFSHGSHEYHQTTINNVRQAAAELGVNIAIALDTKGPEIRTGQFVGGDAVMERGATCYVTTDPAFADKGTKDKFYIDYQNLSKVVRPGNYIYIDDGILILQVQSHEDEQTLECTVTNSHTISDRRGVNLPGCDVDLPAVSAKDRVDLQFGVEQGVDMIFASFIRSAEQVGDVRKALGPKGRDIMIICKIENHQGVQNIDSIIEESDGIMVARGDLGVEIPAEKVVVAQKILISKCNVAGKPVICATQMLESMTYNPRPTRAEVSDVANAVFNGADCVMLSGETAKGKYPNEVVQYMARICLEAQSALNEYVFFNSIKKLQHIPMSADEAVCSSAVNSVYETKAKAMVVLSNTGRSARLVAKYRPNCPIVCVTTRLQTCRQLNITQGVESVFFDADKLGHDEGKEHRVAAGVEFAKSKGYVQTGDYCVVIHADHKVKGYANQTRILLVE
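In 50 mM imidazole pH 7.2 with 7 mM MgCl2, LmPK (0.1 nM) turned over PEP (0.5 mM) and ADP (0.1 mM) for 1 h at room temperature. Luciferase read-out of ATP.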
Tb PYK inh = blocks Trypanosoma brucei pyruvate kinase | hit rate 0.12% among 410,000 | Potency, µM (highest dose often 76.8 µM), for inactives: at the highest dose activity, negative = inhibition, most hits filed as inhibitors | Q57TT1 | TbPYK enzyme, Kinase-Glo Plus ATP luminescence, 45 min; further: potency means the concentration at half of the fitted maximal effect; nearly all actives have a fitted effect of over 50% in size
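In this concentration-response screen, enzyme-free wells defined baseline while DMSO plates tracked drift. Each reaction combined TbPYK, substrate, compound and 130 uM ADP for 45 min at room temperature. Kinase-Glo Plus luminescence gave the signal.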
* hit, by the source's call; i = inactive; ? = inconclusive; nt = no result shown; ! = not confirmed by another sample; [ ] = dose if it differs, or a comment. Unless noted, the call rests on the fitted dose curve; in most records, active means well fitted curve in the direction sought with a large enough effect; inconclusive means small, poorly fitted or top-dose-only effect, or another doubt; inactive means no such curve, though single readings can be large; an effect the other way counts as inactive or inconclusive. On the % scale 0 is the no-effect control and ±100 the full control effect.

SMILES | Vaccinia Venus | HCMV inh | VACV mCherry inh | LmPK inhibitor | Tb PYK inh
CCc1cc2c(N3CCN(c4ccccc4)CC3)ncnc2s1 | ? | -70* | nt | 4% | -8%
CN(CCCC[C@H](CNCc1ccc(-c2ccccc2)cc1)N1C[C@H](c2ccccc2)N(CCc2ccc(Cl)c(Cl)c2)C(=O)C1=O)Cc1ccc(-c2ccccc2)cc1 | nt | nt | nt | 5% | nt
CCC(=O)c1ccc(OC(=O)N(C)c2ccccc2)cc1 | -8% | -9 | i | -9% | 2%
Cc1nc2cc(NC(=O)[C@@H]3C[C@@H](Sc4ccccn4)CN3C3CCCCCC3)ccc2s1 | -18% | nt | i | nt | nt
Cc1ccc(C(=O)N/N=C(/CC(=O)c2cccs2)C(F)(F)F)cc1 | -24% | -86* | -27% | 0% | -3%
CN1CCN(C(=O)c2sc(=S)n(-c3ccccc3)c2N)CC1 | nt | -92* | nt | -4% | ?
CCC1=NN(C(=O)c2cccc(Br)c2)C(O)(c2ccc(Br)cc2)C1 (stereo unspecified) | nt | -71* | nt | 5% | 2%
Cc1nc2c(cc1C(=O)N/N=C/c1ccc(O)c(O)c1)c(=O)n(C)c(=O)n2C | 11% | -74* | 3% | 3% | -2%
N#Cc1cc(-c2ccccc2)nnc1Oc1ccccc1 | -17% | 3 | nt | 2% | -4%
COc1cc(N[C@@H](C)CCCN)c2ncccc2c1 | nt | nt | nt | nt | -11%[33.2 µM]
Cc1ccc2nc(NNC(=O)c3ccc(S(=O)(=O)N4CCc5ccccc5C4)cc3)sc2c1 | ? | -99* | ? | 3% | -4%
O=C(CCS(=O)(=O)c1ccc(Cl)cc1)Nc1ccccc1Br | ? | -98* | ? | -12% | 25%
CC(C)[C@H](NC(=O)c1ccccc1Cl)C(=O)Nc1nc(-c2ccccn2)cs1 | ? | -83* | ? | -7% | -5%
COC(=O)c1sc2ccccc2c1NC(=O)c1ccc(S(=O)(=O)N2CCC(C)CC2)cc1 | -14% | -37 | -12% | -4% | -3%
CCCNC(=O)c1ccc2c(c1)N=C(C)c1c(C)ccc(C)c1S2 | -19% | -102* | ? | nt | 0%
O=C(O)CCCC(=O)Nc1ccccc1SCCS(=O)(=O)c1ccc(Cl)cc1 | ? | 13 | 20µM* | 9% | -11%
COc1ccccc1N1CCN(C(=O)c2noc(C)c2[N+](=O)[O-])CC1 | nt | 0 | nt | 13% | 0%
CCSC(=O)N=Nc1ccc(O)cc1 | 6% | -15 | -11% | nt | -12%
Cc1ccccc1NC(=O)CSc1nnc(-c2ccco2)c(-c2ccco2)n1 | nt | nt | nt | 5% | 20µM*
CCOc1ccc(-c2nc(CSCC(=O)NC3CC3)c(C)o2)cc1 | nt | ? | nt | 5% | 2%
O=C(NCCS(=O)(=O)N1CCN(c2ccc(F)cc2)CC1)C(c1ccccc1)c1ccccc1 | -15% | ? | -10% | nt | 5%
CN(C)CCN(C(=O)c1cccc2ccccc12)c1nc2cc3c(cc2s1)OCO3 | -28% | -112* | -12% | -1% | 1%
O=C1NC(=NCc2ccccc2)S/C1=C\c1ccccc1 | -24% | -68* | ? | 1% | 2%
O=C(CNC(=O)c1ccco1)Nc1cccc(Cl)c1 | nt | 60 | nt | -2% | 2%
O=S(=O)(c1ccccc1C(F)(F)F)N1CCN(c2ncnc3sccc23)CC1 | ? | ? | ? | nt | -2%
SMILES | Vaccinia Venus | HCMV inh | VACV mCherry inh | LmPK inhibitor | Tb PYK inh
CCc1c(C)sc2c1CCN(C(=O)Nc1cc(C)cc(C)c1)C2c1ccccc1 (stereo unspecified) | 10% | -6 | -7% | nt | 1%
C#CCOCCOCCOCCNc1nc(N2CCN(C(=O)CCCCCCCCCCNC(=O)Cn3cc(CCCCCN)nn3)CC2)nc(N2CCN(C(=O)CCCCCCCCCCNC(=O)[C@@H]([C@H](C)O)n3cc(C)nn3)CC2)n1 | 10µM* | nt | ? | nt | -4%
COC(=O)c1ccc(C)c(NS(=O)(=O)c2ccc(NC(C)=O)cc2)c1 | -10% | -20 | -11% | 3% | 2%
O=C(COc1ccc([N+](=O)[O-])cc1)NCCC1=CCCCC1 | -6% | 0 | -10% | -3% | -2%
COC(=O)C1CCN(CC(=O)Nc2cc(C)c3c(=O)oc4ccccc4c3n2)CC1 | 3% | 3 | 12% | nt | 3%
CSc1ccccc1NC(=O)CSc1cccc[n+]1[O-] | -12% | -100* | -14% | nt | -2%
Cc1cccc(Nc2ncnc(N)c2[N+](=O)[O-])n1 | 1% | -79* | -18% | -2% | 3%
CS(=O)(=O)N(CC(=O)NC1CC2CCC1C2)c1cccc(C(F)(F)F)c1 (stereo unspecified) | -29% | -103* | ? | 8% | 2%
Cc1nc(N)nc(N)c1Oc1ccc(Cl)cc1 | -8% | -39 | -4% | nt | -2%
CC1CC(C)CN(CCCNC(=O)CCC(=O)N2CC(C)Oc3ccccc32)C1 (stereo unspecified) | -7% | -17 | 23% | -1% | 5%
Cc1ccc(C(=O)ONc2ccc(N=O)cc2)cc1 | 6% | ? | 15% | 10µM* | ?
CCCCN(C(=O)c1ccc2c(c1)NC(=O)CS2)c1ccccc1 | nt | -100* | nt | nt | -3%
Cc1ccc(C(=O)NCC(=O)OCC(=O)c2ccccc2)s1 | nt | -12 | nt | nt | -10%
Clc1ccc(COC(Cn2ccnc2)c2ccc(Cl)cc2Cl)c(Cl)c1 (stereo unspecified) | -28% | -61*! | -9% | -1% | 2%
O=C1Nc2ccc(Br)cc2/C1=C/C(=O)c1ccc2c(c1)OCO2 | nt | -100* | nt | 0% | 1%
Cc1cc(C)cc(NC(=O)c2cnn(-c3ccccc3)c2C2CCNCC2)c1 | -19% | -86* | -13% | -1% | -5%
C[C@@H](O)CNC(=O)c1[nH]cnc1C(=O)Nc1cccc(Cl)c1 | -15% | -30 | 1% | nt | 7%
O=S(=O)(NCC(c1ccco1)S(=O)(=O)c1ccccc1)c1cc(F)ccc1F (stereo unspecified) | -14% | -69* | -17% | nt | 5%
COc1ccc(S(=O)(=O)n2ccc(-c3ccc4c(c3)CCC(C)(C)O4)n2)cc1 | -16% | -85* | -19% | 0% | 0%
Cn1c(=O)oc2ccc(S(=O)(=O)Nc3ccc(Cl)cc3[N+](=O)[O-])cc21 | nt | -62* | nt | nt | nt
Nc1ncnc(NCc2ccc(F)cc2)c1[N+](=O)[O-] | -14% | -72* | -20% | 0% | -3%
Cc1cccc2c1nc(-c1ccccc1)n1cnnc21 | nt | -69* | nt | -2% | 1%
N#Cc1c(N)nc2c(c1-c1cccnc1)CCCCC2 | nt | -62* | nt | -1% | 5%
COc1cc2c(cc1OC)C(COc1cccc(C(F)(F)F)c1)NCC2 (stereo unspecified) | nt | -71* | nt | -1% | 0%
CCO[C@H]1OC(C(=O)NCc2ccccc2)=C[C@@H](c2ccccc2)[C@@H]1CCCO | ? | 48 | -1% | 7% | -4%
CC(=O)SC(C[N+](=O)[O-])c1cn(C(C)=O)c2ccccc12 (stereo unspecified) | -1% | -106* | -2% | 10% | ?
CCc1nn2c(=O)cc(CSCC(=O)Nc3ccccc3Cl)nc2s1 | nt | nt | nt | -6% | -5%

Screening data from PubChem BioAssay.
